# Test results taken from ChEMBL document CHEMBL3988442, “University of Dundee, Small-Polar-MMV Screening Library” (2021).
# For some of these results: Measured potencies and affinities stand elsewhere.
# Experiments:
# Set-up in all cases: scale not given: direction of the effect not stated beside the values
# [1] = target: Protein translocase subunit SecA (Escherichia coli (strain K12)) (UniProt P10408); assay: Assay to Identify E. coli SecA ATPase Inhibitors; assay type: functional; settings: 30 µM
# Protein translocase subunit SecA (Escherichia coli (strain K12)), sequence (P10408 whole entry): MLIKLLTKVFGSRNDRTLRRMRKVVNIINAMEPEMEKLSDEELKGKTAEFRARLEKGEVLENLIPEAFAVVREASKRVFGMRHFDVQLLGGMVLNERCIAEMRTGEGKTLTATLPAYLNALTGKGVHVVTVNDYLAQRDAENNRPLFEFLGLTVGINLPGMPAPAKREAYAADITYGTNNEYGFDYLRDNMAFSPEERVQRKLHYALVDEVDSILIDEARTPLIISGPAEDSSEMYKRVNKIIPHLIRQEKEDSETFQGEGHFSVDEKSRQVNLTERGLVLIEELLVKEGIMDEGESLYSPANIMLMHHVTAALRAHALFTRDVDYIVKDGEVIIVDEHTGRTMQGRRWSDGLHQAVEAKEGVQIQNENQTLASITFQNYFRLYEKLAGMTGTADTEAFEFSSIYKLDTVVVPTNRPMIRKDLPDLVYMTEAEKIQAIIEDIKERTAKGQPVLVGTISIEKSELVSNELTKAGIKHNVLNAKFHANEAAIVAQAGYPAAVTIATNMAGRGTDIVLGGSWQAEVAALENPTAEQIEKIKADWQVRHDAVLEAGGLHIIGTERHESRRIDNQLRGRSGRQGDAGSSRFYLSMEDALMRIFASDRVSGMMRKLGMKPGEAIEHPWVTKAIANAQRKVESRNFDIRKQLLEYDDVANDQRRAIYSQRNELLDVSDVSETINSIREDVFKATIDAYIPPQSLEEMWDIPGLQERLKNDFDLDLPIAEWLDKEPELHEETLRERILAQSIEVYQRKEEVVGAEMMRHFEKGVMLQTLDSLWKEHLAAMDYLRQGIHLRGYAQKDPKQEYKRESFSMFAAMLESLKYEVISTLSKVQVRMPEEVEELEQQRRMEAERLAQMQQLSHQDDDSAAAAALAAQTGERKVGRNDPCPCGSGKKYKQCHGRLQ
# [2] = target: T1, Ubiquitin-activating enzyme e1, putative (Leishmania donovani (strain BPK282A1)) (UniProt E9BSI1); assay: Leishmania donovani Ubiquitin Activating Enzyme (LdE1); assay type: functional; settings: 30 µM
# T1 sequence (whole entry): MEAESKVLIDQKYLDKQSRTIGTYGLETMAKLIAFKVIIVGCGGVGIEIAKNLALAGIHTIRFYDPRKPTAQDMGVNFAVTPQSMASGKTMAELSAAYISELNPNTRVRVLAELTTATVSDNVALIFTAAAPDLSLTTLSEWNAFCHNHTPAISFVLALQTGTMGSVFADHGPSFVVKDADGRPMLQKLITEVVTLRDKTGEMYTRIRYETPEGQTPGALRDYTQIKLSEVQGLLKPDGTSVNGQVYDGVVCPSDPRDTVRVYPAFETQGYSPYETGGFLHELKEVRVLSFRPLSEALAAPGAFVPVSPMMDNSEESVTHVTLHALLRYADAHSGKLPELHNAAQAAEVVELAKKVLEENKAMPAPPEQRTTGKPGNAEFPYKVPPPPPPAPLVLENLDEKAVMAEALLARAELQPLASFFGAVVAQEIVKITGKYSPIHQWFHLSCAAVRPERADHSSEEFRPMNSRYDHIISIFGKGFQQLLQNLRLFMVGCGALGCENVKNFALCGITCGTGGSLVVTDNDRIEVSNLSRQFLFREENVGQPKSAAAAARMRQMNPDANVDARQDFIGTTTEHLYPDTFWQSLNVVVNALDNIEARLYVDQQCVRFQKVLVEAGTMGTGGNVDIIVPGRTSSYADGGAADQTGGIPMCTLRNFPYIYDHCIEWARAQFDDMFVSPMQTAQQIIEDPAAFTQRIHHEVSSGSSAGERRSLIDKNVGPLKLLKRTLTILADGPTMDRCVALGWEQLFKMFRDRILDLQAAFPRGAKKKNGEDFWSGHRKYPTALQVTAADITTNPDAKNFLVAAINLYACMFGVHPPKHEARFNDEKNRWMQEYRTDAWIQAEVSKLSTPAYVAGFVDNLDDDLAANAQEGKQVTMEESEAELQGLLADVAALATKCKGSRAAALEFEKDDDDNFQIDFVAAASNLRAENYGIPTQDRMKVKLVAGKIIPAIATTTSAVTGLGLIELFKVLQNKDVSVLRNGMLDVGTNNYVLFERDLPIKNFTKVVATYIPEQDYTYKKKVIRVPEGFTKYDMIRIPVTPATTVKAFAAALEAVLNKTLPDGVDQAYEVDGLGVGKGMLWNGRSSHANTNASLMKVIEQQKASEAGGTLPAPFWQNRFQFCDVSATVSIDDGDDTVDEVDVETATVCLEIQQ
# [3] = target: AMP-activated protein kinase, AMPK (Homo sapiens) (UniProt P54646+O43741+P54619+Q9UGJ0+Q9Y478+Q13131+Q9UGI9); assay: AMP-dependent Kinase enzyme assay. An in vitro enzyme assay that detects ADP turnover that is directly proportional to AMPK activity. This uses naive AMPK that is activated during the assay with MK-8722; assay type: functional; settings: 30 µM
# [4] = target: Sialic acid-binding Ig-like lectin 9 (Homo sapiens) (UniProt Q9Y336); assay: Hs-Siglec9 ALPHAscreen SOP 20170721; settings: 10 µM
# Sialic acid-binding Ig-like lectin 9 (Homo sapiens), sequence (Q9Y336 whole entry): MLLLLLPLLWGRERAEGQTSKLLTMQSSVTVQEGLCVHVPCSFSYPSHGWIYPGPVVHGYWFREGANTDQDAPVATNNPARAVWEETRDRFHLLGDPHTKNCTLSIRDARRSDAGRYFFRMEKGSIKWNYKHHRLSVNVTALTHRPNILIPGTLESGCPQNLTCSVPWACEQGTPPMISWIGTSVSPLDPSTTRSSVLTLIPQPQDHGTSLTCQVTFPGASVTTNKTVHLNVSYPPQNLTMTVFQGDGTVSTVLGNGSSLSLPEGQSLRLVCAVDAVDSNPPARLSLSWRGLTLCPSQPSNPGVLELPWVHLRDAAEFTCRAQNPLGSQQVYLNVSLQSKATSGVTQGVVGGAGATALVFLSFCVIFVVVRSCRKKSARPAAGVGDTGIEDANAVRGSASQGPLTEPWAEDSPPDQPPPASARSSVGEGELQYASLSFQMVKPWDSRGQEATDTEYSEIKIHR
# [5] = test system: Trypanosoma cruzi; assay: Trypanosoma cruzi phosphomannomutase and mannose-1-phosphate guanylyltransferase assay; assay type: functional; settings: 10 µM
# [6] = target: T2, Arginase-2, mitochondrial (Homo sapiens) (UniProt P78540); assay: in vitro enzyme assay to detect the production of urea directly proportional to the activity of Arginase II; assay type: functional; settings: 33.3 µM; also: in the data most compounds retested in dose-response had high values
# T2 sequence (whole entry): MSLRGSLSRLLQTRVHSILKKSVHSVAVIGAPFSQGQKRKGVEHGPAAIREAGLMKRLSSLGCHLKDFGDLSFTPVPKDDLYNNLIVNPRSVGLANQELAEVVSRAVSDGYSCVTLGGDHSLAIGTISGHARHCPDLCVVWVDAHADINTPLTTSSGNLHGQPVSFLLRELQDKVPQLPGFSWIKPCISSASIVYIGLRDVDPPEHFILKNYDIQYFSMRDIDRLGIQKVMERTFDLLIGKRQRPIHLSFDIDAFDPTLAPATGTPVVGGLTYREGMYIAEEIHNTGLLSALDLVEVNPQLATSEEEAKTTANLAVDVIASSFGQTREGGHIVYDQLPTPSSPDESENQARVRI
# [7] = target: T3, Proteasome subunit beta (Trypanosoma cruzi) (UniProt O96673); assay: Trypanosoma cruzi proteasome chymotrypsin-like activity (TcProtChymo) assay.; also: in the data most compounds retested in dose-response had high values; assay type: functional; settings: 9.37 µM
# T3 sequence (whole entry): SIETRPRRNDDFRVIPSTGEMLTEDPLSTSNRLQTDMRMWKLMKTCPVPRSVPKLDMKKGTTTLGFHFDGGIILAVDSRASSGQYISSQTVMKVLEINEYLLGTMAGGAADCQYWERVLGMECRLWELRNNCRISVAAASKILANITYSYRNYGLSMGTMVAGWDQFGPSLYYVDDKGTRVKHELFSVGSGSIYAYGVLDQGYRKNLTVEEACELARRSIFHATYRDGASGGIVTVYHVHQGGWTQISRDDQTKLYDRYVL
# [8] = species: Homo sapiens; assay: To identify inhibition of the IFN signalling (Jak-Stat) pathway via expression of an eGFP reporter gene under the control of an IFN-stimulated response element (ISRE) containing MxA promoter.; assay type: functional; settings: 30 µM
# [9] = target: T4, Tyrosyl-tRNA synthetase, putative (Trypanosoma cruzi (strain CL Brener)) (UniProt Q4DSP6); assay: Trypanosoma cruzi tyrosyl tRNA synthetase (TcYRS) _High Tyrosine SOP; assay type: functional; settings: 30 µM; also: in the data most compounds retested in dose-response had high values
# T4 sequence (whole entry): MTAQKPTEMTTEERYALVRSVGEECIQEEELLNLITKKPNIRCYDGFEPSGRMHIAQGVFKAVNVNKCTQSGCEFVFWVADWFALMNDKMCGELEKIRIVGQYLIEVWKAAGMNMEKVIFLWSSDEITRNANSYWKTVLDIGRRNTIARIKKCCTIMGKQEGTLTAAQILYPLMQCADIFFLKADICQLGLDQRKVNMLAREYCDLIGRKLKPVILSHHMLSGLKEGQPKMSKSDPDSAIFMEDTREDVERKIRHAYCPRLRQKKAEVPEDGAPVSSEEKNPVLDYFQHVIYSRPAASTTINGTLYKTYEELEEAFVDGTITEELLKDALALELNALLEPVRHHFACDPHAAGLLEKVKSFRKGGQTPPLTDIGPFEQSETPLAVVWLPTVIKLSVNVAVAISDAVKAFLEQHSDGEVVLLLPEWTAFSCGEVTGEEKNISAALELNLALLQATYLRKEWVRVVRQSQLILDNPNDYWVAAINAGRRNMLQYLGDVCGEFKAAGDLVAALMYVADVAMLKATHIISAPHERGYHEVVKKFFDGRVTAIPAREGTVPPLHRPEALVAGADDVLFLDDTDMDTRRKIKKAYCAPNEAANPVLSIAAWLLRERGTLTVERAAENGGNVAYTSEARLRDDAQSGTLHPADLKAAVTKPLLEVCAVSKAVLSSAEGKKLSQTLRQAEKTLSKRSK
# [10] = target: T4, Tyrosyl-tRNA synthetase, putative (Trypanosoma cruzi (strain CL Brener)); assay: Trypanosoma cruzi tyrosyl tRNA synthetase (TcYRS) SOP; assay type: functional; settings: 30 µM
# [11] = target: Chromo domain-containing protein 1 (Saccharomyces cerevisiae (strain ATCC 204508 / S288c) (Baker's yeast)) (UniProt P32657); assay: ScCHD-1 Enzyme Inhibition Assay; assay type: functional; settings: 30 µM; also: in the data most compounds retested in dose-response had high values
# Chromo domain-containing protein 1 (Saccharomyces cerevisiae (strain ATCC 204508 / S288c) (Baker's yeast)), sequence (P32657 whole entry, the tested form may be a part): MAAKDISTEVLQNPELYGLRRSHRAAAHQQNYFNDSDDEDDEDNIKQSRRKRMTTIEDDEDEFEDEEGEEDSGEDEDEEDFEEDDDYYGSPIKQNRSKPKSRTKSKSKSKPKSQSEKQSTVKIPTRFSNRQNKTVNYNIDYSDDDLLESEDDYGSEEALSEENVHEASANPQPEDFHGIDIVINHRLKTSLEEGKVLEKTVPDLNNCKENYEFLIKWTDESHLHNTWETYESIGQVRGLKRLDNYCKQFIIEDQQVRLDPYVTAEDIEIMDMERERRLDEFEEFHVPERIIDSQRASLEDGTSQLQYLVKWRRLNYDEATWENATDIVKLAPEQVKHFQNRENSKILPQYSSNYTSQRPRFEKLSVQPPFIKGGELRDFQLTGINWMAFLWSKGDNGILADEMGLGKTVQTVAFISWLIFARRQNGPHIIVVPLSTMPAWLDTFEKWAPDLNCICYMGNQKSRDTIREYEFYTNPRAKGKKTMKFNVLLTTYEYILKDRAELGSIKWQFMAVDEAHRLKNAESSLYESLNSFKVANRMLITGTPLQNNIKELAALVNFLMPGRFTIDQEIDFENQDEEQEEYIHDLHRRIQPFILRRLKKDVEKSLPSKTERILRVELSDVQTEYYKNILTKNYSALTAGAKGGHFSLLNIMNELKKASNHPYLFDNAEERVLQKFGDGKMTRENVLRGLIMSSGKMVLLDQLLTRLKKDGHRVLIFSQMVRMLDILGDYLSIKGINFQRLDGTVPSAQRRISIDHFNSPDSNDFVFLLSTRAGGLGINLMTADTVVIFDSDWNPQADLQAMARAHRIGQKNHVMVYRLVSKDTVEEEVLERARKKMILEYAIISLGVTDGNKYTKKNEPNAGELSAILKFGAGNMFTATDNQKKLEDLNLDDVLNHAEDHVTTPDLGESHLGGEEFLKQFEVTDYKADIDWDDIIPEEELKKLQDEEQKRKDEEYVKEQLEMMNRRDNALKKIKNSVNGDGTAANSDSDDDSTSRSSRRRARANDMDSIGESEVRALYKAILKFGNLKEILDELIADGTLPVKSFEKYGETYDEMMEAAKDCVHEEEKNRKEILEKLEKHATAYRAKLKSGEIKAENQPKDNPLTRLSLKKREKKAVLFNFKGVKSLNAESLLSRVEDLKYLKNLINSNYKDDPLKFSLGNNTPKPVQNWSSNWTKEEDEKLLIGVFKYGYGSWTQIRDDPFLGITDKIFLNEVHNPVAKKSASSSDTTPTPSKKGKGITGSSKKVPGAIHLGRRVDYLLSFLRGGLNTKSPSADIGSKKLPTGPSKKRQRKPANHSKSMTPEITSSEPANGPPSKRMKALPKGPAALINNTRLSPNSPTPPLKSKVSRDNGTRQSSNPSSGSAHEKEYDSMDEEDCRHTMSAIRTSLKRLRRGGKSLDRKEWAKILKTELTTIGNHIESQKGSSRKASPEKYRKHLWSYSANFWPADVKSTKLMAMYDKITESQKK
smiles,measurement,setting,value
CC(C)c1ccc(O)c(C(=O)N2CCN(Cc3cscn3)CC2)c1,Percent Effect,[1],-1.48%
same,Percent Effect,[2],16.2%
same,Percent Effect,[3],0.162%
same,Percent Effect,[4],10.1%
same,Percent Effect,[5],5.85%
same,Percent Effect,[6],-6.1%
same,Percent Effect,[7],4.85%
same,Percent Effect,[8],26.8%
same,Percent Effect,[9],5.94%
same,Percent Effect,[10],18.3%
same,Percent Effect,[11],-3.11%
Cc1cccc(OCCC(=O)N(C)CCNS(C)(=O)=O)c1C,Percent Effect,[1],-2.9%
same,Percent Effect,[2],5.26%
same,Percent Effect,[3],8.08%
same,Percent Effect,[4],6.9%
same,Percent Effect,[5],-4.58%
same,Percent Effect,[6],-2.37%
same,Percent Effect,[7],7.96%
same,Percent Effect,[8],3.29%
same,Percent Effect,[9],2.13%
same,Percent Effect,[10],13%
same,Percent Effect,[11],-5.08%
COc1c(C)cnc(CN2CCC(C(=O)N(C)C)CC2)c1C,Percent Effect,[1],-5.69%
same,Percent Effect,[2],5.2%
same,Percent Effect,[3],0.364%
same,Percent Effect,[4],10.3%
same,Percent Effect,[5],2.81%
same,Percent Effect,[6],1.42%
same,Percent Effect,[7],9.46%
same,Percent Effect,[8],-0.558%
same,Percent Effect,[9],1.94%
same,Percent Effect,[10],7.32%
same,Percent Effect,[11],-6.93%
CC(CN1CCC2(CC1)c1nc[nH]c1CCN2S(C)(=O)=O)C(F)(F)F (stereo unspecified),Percent Effect,[1],-5.83%
same,Percent Effect,[2],4.17%
same,Percent Effect,[3],-4.55%
same,Percent Effect,[4],0.526%
same,Percent Effect,[5],-2.62%
same,Percent Effect,[6],-1.77%
same,Percent Effect,[7],8.07%
same,Percent Effect,[8],-8.95%
same,Percent Effect,[9],3.16%
same,Percent Effect,[10],2.56%
same,Percent Effect,[11],-1.32%
CN1CCN(c2cc(CCNC(=O)C3CCC3)nc(C3CC3)n2)CC1,Percent Effect,[1],-1.04%
same,Percent Effect,[2],12.2%
same,Percent Effect,[3],4.69%
same,Percent Effect,[4],0.557%
same,Percent Effect,[5],-4.74%
same,Percent Effect,[6],-0.232%
same,Percent Effect,[7],14.2%
same,Percent Effect,[8],15.8%
same,Percent Effect,[9],4.3%
same,Percent Effect,[10],9.09%
same,Percent Effect,[11],-9.84%
O=C(CCNc1ncccn1)N1CCCC(n2ccnc2)C1 (stereo unspecified),Percent Effect,[1],-7.87%
same,Percent Effect,[2],6.33%
same,Percent Effect,[3],7.8%
same,Percent Effect,[4],-0.356%
same,Percent Effect,[5],-2.77%
same,Percent Effect,[6],0.645%
same,Percent Effect,[7],9.78%
same,Percent Effect,[8],12%
same,Percent Effect,[9],8.33%
same,Percent Effect,[10],15.2%
same,Percent Effect,[11],-20.9%
CCc1nnsc1C(=O)NCCn1nc2ccccn2c1=O,Percent Effect,[1],-5.54%
same,Percent Effect,[2],18.9%
same,Percent Effect,[3],-7.77%
same,Percent Effect,[4],20.2%
same,Percent Effect,[5],5.66%
same,Percent Effect,[6],4.25%
same,Percent Effect,[7],8.8%
same,Percent Effect,[8],-0.849%
same,Percent Effect,[9],6.93%
same,Percent Effect,[10],18.3%
same,Percent Effect,[11],-9.16%
CCCN1CC(C(=O)Nc2ccccn2)CC1=O (stereo unspecified),Percent Effect,[1],0.0255%
same,Percent Effect,[2],0%
same,Percent Effect,[3],-0.466%
same,Percent Effect,[4],5.93%
same,Percent Effect,[5],4.83%
same,Percent Effect,[6],12.4%
same,Percent Effect,[7],9.31%
same,Percent Effect,[8],15.4%
same,Percent Effect,[9],2.65%
same,Percent Effect,[10],7.32%
same,Percent Effect,[11],-4.7%
Nc1nccc(N2CCC(Cc3ccccc3Cl)(C(=O)O)CC2)n1,Percent Effect,[1],-1.91%
same,Percent Effect,[2],16.2%
same,Percent Effect,[3],-3.46%
same,Percent Effect,[4],22.5%
same,Percent Effect,[5],6.56%
same,Percent Effect,[6],9.52%
same,Percent Effect,[7],18.1%
same,Percent Effect,[8],-0.891%
same,Percent Effect,[9],5.82%
same,Percent Effect,[10],21.9%
same,Percent Effect,[11],-7.9%
CN1CCC(Oc2ccc(NC(=O)c3cccc(Cl)c3)cc2)CC1,Percent Effect,[1],-5.92%
same,Percent Effect,[2],0%
same,Percent Effect,[3],6.08%
same,Percent Effect,[4],4.72%
same,Percent Effect,[5],3.05%
same,Percent Effect,[6],19.3%
same,Percent Effect,[7],10.2%
same,Percent Effect,[8],12.9%
same,Percent Effect,[9],-5.38%
same,Percent Effect,[10],1.24%
same,Percent Effect,[11],-3.75%
Cc1cn2c(n1)CCC(NC(=O)CCn1cncn1)C2 (stereo unspecified),Percent Effect,[1],-8.14%
same,Percent Effect,[2],5.26%
same,Percent Effect,[3],-6.54%
same,Percent Effect,[4],-5.36%
same,Percent Effect,[5],-3.64%
same,Percent Effect,[6],-2.88%
same,Percent Effect,[7],10.4%
same,Percent Effect,[8],-0.843%
same,Percent Effect,[9],-1.48%
same,Percent Effect,[10],1.24%
same,Percent Effect,[11],7.18%
